Results filed as inconclusive are left out. Calls of active or inactive are those of the source. Calls come from the whole dose curve; as a rule, active = well fitted activation curve with a large enough effect; inconclusive = small, poorly fitted or top-dose-only effect; inactive = flat fitted curve, though single readings scatter.
test: qHTS for Inhibitors of Cell Surface uPA Generation: Confirmatory Assay for Cherry-picked Compounds; conditions: cell surface uPA activity generation, qHTS confirmation; series mostly up to 115 µM; inhibition: at the top concentration; note: 0% is about no effect
How it was run: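 RAW 264.7 cells at 4000/well, incubated overnight, then treated with compounds. After 24 h at 37 C, viability was read by ATPlite luminescence. An increase in signal indicates blocked uPA-dependent LF entry.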

inhibition, inactive:
Cc1ccc(S(=O)(=O)N2CCN(C(=O)c3n[nH]c(=O)c4ccccc34)CC2)cc1 -1.76%, COc1cccc(-n2c(SCC(=O)Nc3cc(C)on3)nc3c([nH]c4ccccc43)c2=O)c1 10.4%, CC1CCCCN1C(=O)CSc1nc2ncccc2[nH]1 (configuration not stated) -2.7%, COc1ccc(N2CCN(S(=O)(=O)c3ccc4c(c3)NC(=O)CS4)CC2)cc1 -0.636%, CN(CC(=O)N(C)CC(=O)Nc1c(Cl)cccc1Cl)Cc1ccccc1F 0.804%, CC(C)(C)NC(=O)C(c1cccs1)N(C(=O)c1csnn1)c1ccccc1F (configuration not stated) -1.14%, COC(=O)CSc1nc(N2CCOCC2)c2c(c1C#N)CCCC2 -3.22%, CCN1CCN(C(c2ccccc2)c2nnnn2Cc2ccc3c(c2)OCO3)CC1 (configuration not stated) 2.01%, CN(C)S(=O)(=O)c1cccc(C(=O)OCC(=O)NCc2ccc3c(c2)OCO3)c1 -1.01%, COc1cc(N/C(N)=N/c2nc(C)cc(C)n2)cc(OC)c1 -3.5%, COCCN(C(=O)CSc1nnc(-c2ccncc2)n1C)c1c(N)n(CC(C)C)c(=O)[nH]c1=O -1.56%, CCOC(=O)C1CCCN(CC(=O)Nc2ccc(C(=O)Nc3ccccc3OC)cc2)C1 (configuration not stated) 1.94%, Cc1cc(OC(C)C(=O)NCc2ccccn2)c2c(C)cc(=O)oc2c1 (configuration not stated) 3.43%, COc1ccccc1C(=O)NCCC(=O)NCC(c1ccc(F)cc1)N1CCOCC1 (configuration not stated) -2.36%, CCC(NC(=O)Cc1c(C)c2c(cc(C)c3c(C)c(C)oc32)oc1=O)C(=O)O (configuration not stated) -3.68%, Cn1nc(N2CCN(S(=O)(=O)c3ccccc3)CC2)c(=O)n(C)c1=O -0.274%, O=C(NC1CCCCC1)C(c1ccco1)N(C(=O)c1csnn1)c1cccc(Cl)c1 (configuration not stated) 1.05%
